Source: the supplement of paper PMC6555819

Columns and labels:
Assay in all cases: PBM binding z-score (relative to random genomic background probes); higher = stronger binding; sequences stand for … in GC…GCGATTGACAGCGTAGAATGAAGG
[1] = test system: FXR:RXRa (NR concentration 270 nM, RXRa partner concentration 90 nM)
Method in brief: (§1)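 Probes were double-stranded and carried 34-nt variable regions with direct-repeat seeds, single-nucleotide variants, half-site ablations and random human genomic background sequences, printed on custom Agilent 4×180K protein-binding microarrays. Arrays were incubated 1 h with ligand-free nuclear receptor dimers in PBS pH 7.4, 2% milk, 0.02% Triton X-100, 1 mM DTT, 0.2 mg/mL BSA and 0.4 mg/ml salmon testes DNA. Antibodies against each partner (one per run) detected binding, and scanned fluorescence was regression-normalized. Binding z-scores use the random background probes as reference.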

[2] = test system: LXRa:RXRa (NR concentration 270 nM, RXRa partner concentration 90 nM)
Method in brief: as §1

[3] = test system: LXRa homodimer (NR concentration 270 nM)
Method in brief: as §1

[4] = test system: LXRb:RXRa (NR concentration 270 nM, RXRa partner concentration 90 nM)
Method in brief: as §1

[5] = test system: LXRb homodimer (NR concentration 270 nM)
Method in brief: as §1

[6] = test system: PPARa:RXRa (NR concentration 270 nM, RXRa partner concentration 90 nM)
Method in brief: as §1

[7] = test system: PPARg:RXRa (NR concentration 180 nM, RXRa partner concentration 90 nM)
Method in brief: as §1

[8] = test system: PPARg:RXRa 270nM:90nM, anti-RXR (NR concentration 270 nM, RXRa partner concentration 90 nM)
Method in brief: as §1

[9] = test system: PPARg:RXRa 30nM:10nM, anti-RXR (NR concentration 30 nM, RXRa partner concentration 10 nM)
Method in brief: as §1

[10] = test system: PPARg:RXRa 90nM:30nM, anti-RXR (NR concentration 90 nM, RXRa partner concentration 30 nM)
Method in brief: as §1

[11] = test system: PPARg:RXRa DBDmut IVT, anti-RXR (DBD mutation: RXRa K156A/R161A, NR concentration 270 nM, RXRa partner concentration 90 nM)
Method in brief: as §1

[12] = test system: PPARg:RXRa IVT, anti-PPARg (NR concentration 270 nM, RXRa partner concentration 90 nM)
Method in brief: as §1

[13] = test system: PPARg DBDmut:RXRa IVT, anti-PPARg (DBD mutation: PPARg1 K132A/R137A, NR concentration 270 nM, RXRa partner concentration 90 nM)
Method in brief: as §1

[14] = test system: PPARg DBDmut IVT, anti-PPARg (DBD mutation: PPARg1 K132A/R137A, NR concentration 270 nM)
Method in brief: as §1

[15] = test system: PPARg homodimer (NR concentration 180 nM)
Method in brief: as §1

[16] = test system: PXR:RXRa (NR concentration 270 nM, RXRa partner concentration 90 nM)
Method in brief: as §1

[17] = test system: PXR homodimer (NR concentration 270 nM)
Method in brief: as §1

[18] = test system: RARa:RXR (NR concentration 270 nM, RXRa partner concentration 90 nM)
Method in brief: as §1

[19] = test system: RARa homodimer (NR concentration 270 nM)
Method in brief: as §1

[20] = test system: RARb:RXRa (NR concentration 270 nM, RXRa partner concentration 90 nM)
Method in brief: as §1

| Sequence | PBM binding z-score [1] | PBM binding z-score [2] | PBM binding z-score [3] | PBM binding z-score [4] | PBM binding z-score [5] | PBM binding z-score [6] | PBM binding z-score [7] | PBM binding z-score [8] | PBM binding z-score [9] | PBM binding z-score [10] | PBM binding z-score [11] | PBM binding z-score [12] | PBM binding z-score [13] | PBM binding z-score [14] | PBM binding z-score [15] | PBM binding z-score [16] | PBM binding z-score [17] | PBM binding z-score [18] | PBM binding z-score [19] | PBM binding z-score [20] |
| --- | --- | --- | --- | --- | --- | --- | --- | --- | --- | --- | --- | --- | --- | --- | --- | --- | --- | --- | --- | --- |
| ATACCAAGGTGATCGTGAGGTCGTAGATACTAAC | 1.57 | 1.07 | 0.236 | 0.929 | -0.173 | 1.73 | 0.732 | 0.484 | -0.23 | -0.092 | 0.0521 | 1.54 | 0.536 | 0.745 | 0.811 | 2.2 | 0.811 | 2.21 | 0.262 | 1.33 |
| CGAACTAGGTCAGAACAGGACAGTGATGGATGAT | 1.29 | 0.678 | 0.233 | 0.327 | -0.482 | 2.91 | 5.11 | 4.36 | 2 | 3.37 | 6.82 | 7.04 | 3.7 | 2.44 | 1.38 | 0.583 | 0.0168 | 1.39 | 0.336 | 2.66 |
| GCTTACGCGTCAAAGGTTATAGCATGAATAGAAT | 1.21 | 1.97 | -0.0765 | 2.18 | -0.553 | 3.38 | 3.1 | 3.84 | 2.28 | 4.07 | -0.0505 | 0.407 | -0.0262 | 0.00309 | 1.46 | 2.22 | -0.288 | 3.3 | -0.0243 | 1.22 |
| CCTTACGTGTCAAGGTTATAGCACGGGTGGTACG | 0.976 | 0.929 | 0.288 | 0.638 | 0.609 | 1.36 | 0.992 | 0.8 | 0.3 | 0.364 | 0.564 | 0.962 | -0.292 | 0.0662 | 0.942 | 0.998 | 0.776 | 1.16 | 1.18 | 1.57 |
| TCTTGTGGATCAAGCAGGTTAAGAAAGCCTGAGT | 0.364 | 0.407 | -0.212 | 0.444 | -0.493 | 0.766 | -0.54 | 1.07 | 2.27 | 1.58 | 1.46 | 0.177 | -0.713 | 0.262 | -0.187 | 0.422 | 0.248 | 0.506 | -0.587 | 0.161 |
| CATACAGGGTCACCTAGGCCAGAGTAGGGACGGC | 6.41 | 4.26 | 0.036 | 3.35 | 0.688 | 5.64 | 6.1 | 5.1 | 2.1 | 3.77 | 1.55 | 4.32 | 1.86 | 1.64 | 1.65 | 3.56 | 0.395 | 4.49 | 0.259 | 4.41 |
| CCTTACGGGTCACCGACAGGTTATAGCATTTGGA | 6.22 | 4.88 | 0.46 | 3.96 | -0.223 | 5.69 | 6.3 | 5.64 | 2.16 | 4.6 | 2.51 | 4.22 | 0.292 | 0.016 | 3.32 | 4.11 | -0.087 | 5.27 | 0.277 | 4.52 |
| TTACCAAGGTGAGAGGTCGTTGATGCACGCCTTG | 1.86 | 1.62 | 0.0582 | 1.46 | -0.758 | 3.59 | 6.22 | 6.4 | 4.84 | 6.5 | 1.49 | 4.04 | 0.616 | 0.0764 | 1.63 | 2.47 | 0.681 | 3.06 | -0.505 | 2.33 |
